Source: PubChem BioAssay (Tox21)
“And” between values parts separate entries of the source, which are not always exact repeats. Equal entries are not always repeated. Records with an inconclusive call do not appear. A call without a number means that no potency is given here. More than one record can exist for a structure, and the calls need not agree. The source made the active and inactive calls. The call rests on the fitted dose curve.

Legend:
[1] = biological target: Acetylcholinesterase (Homo sapiens) (UniProt P22303); assay: Acetylcholinesterase (AChE) small molecule antagonists: colormetric cell-based qHTS assay (AID 1347395); further: nearly all actives have a fitted effect of over 30% in size; further: potency means the concentration at half of the fitted maximal effect
Outline: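 SH-SY5Y cells, plated overnight at 37 C, were exposed to compounds for 30 min at 37 C and 5% CO2. Acetylthiocholine plus DTNB was then added, and thiocholine from endogenous AChE was quantified colorimetrically after 90 min at 37 C.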

[2] = biological target: Acetylcholinesterase (Homo sapiens) (UniProt P22303); assay: Acetylcholinesterase (AChE) small molecule antagonists: enzyme-based qHTS assay (AID 1347397); conditions: Potency: AChE enzyme activity inhibition; outcome: AChE enzyme activity inhibition; further: nearly all actives have a fitted effect of over 55% in size; further: potency means the concentration at half of the fitted maximal effect
Outline: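 Recombinant human AChE, dispensed at 50 mU/mL, was preincubated with Tox21 10K compounds or DMSO vehicle for 30 min at room temperature. DTNB plus acetylthiocholine was then added, and thiocholine was measured colorimetrically after a further 10 min.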

[3] = biological target: Acetylcholinesterase (Homo sapiens) (UniProt P22303); assay: Acetylcholinesterase (AChE) small molecule antagonists: fluorescence cell-based qHTS assay (AID 1347398); conditions: Potency: AChE activity; outcome: AChE activity; further: nearly all actives have a fitted effect of over 50% in size; further: potency means the concentration at half of the fitted maximal effect
Outline: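 Human SH-SY5Y cells were plated overnight at 37 C, exposed to compound for 30 min at 37 C, 5% CO2, then given acetylthiocholine plus Thiolite Green for 40 min at room temperature; thiocholine fluorescence (Ex/Em 490/520 nm) reports endogenous AChE activity.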

[4] = biological target: Acetylcholinesterase (Homo sapiens) (UniProt P22303); assay: Acetylcholinesterase (AChE) small molecule antagonists: enzyme-based qHTS assay with human liver microsomes (AID 1347399); conditions: Potency: qHTS inhibition; outcome: qHTS inhibition; further: nearly all actives have a fitted effect of over 60% in size
Outline: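 Recombinant human AChE (50 mU/mL in the enzyme mix) and human liver microsomes (0.25 mg/mL final) were preincubated with compound and NADPH (0.25 mg/mL final) for 30 min at 37 C. Acetylthiocholine/DTNB was then added; thiocholine was read colorimetrically after 10 min at room temperature.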

Sequence of Acetylcholinesterase (Homo sapiens) (P22303 whole entry, looked up): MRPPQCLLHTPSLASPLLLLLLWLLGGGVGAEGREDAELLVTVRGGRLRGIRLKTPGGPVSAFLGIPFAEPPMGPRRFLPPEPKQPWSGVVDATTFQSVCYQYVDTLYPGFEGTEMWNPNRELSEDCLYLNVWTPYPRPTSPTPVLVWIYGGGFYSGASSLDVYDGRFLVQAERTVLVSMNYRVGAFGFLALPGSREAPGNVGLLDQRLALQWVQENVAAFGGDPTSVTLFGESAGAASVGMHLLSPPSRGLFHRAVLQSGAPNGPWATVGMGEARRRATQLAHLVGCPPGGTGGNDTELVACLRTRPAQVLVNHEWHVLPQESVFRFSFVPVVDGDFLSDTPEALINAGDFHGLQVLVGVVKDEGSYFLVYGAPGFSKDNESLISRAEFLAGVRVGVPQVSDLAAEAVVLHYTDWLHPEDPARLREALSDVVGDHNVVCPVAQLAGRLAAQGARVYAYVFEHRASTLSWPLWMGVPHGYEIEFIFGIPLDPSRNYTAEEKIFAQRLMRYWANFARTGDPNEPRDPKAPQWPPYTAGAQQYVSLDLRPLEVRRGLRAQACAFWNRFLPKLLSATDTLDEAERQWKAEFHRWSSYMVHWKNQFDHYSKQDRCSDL

NCCCCCC(=O)O
Potency [1]: inactive
Potency [2]: inactive
Potency [3]: inactive
Potency [4]: inactive

O=C(Nc1cccc(C(F)(F)F)c1)c1cc(Br)cc(Br)c1O
Potency [1]: inactive
Potency [2]: inactive
Potency [3]: inactive
Potency [4]: inactive

CCCCNS(=O)(=O)c1ccc(C)cc1
Potency [1]: inactive
Potency [2]: inactive
Potency [3]: inactive
Potency [4]: inactive

O=C1OCCN1/N=C/c1ccc([N+](=O)[O-])o1
Potency [1]: inactive
Potency [2]: inactive
Potency [3]: inactive
Potency [4]: inactive

COc1cc2c(cc1N)oc1ccccc12
Potency [1]: inactive
Potency [2]: inactive
Potency [3]: inactive
Potency [4]: inactive

C1CCN(CN2CCCCC2)CC1
Potency [1]: inactive
Potency [2]: inactive
Potency [3]: inactive
Potency [4]: inactive

CCc1ccc(CC)cc1
Potency [1]: inactive
Potency [2]: inactive
Potency [3]: inactive
Potency [4]: inactive

O=C(Nc1ccc(Cl)cc1)Nc1ccc(Cl)c(Cl)c1
Potency [1]: inactive
Potency [2]: inactive
Potency [3]: inactive
Potency [4]: inactive

CC(C)=CCC/C(C)=C/C(=O)O
Potency [1]: inactive
Potency [2]: inactive
Potency [3]: inactive
Potency [4]: inactive

CC(=O)OCCOCCOCCOC(C)=O
Potency [1]: inactive
Potency [2]: inactive
Potency [3]: inactive
Potency [4]: inactive

O=C(O)c1ccc(Cl)cc1Cl
Potency [1]: inactive
Potency [2]: inactive
Potency [3]: inactive
Potency [4]: inactive

O=C=Nc1ccc(Cl)c(Cl)c1
Potency [1]: inactive
Potency [2]: inactive
Potency [3]: inactive
Potency [4]: inactive

CN(C)/N=N/c1nc[nH]c1C(N)=O
Potency [1]: inactive
Potency [2]: inactive
Potency [3]: inactive
Potency [4]: inactive

Cc1ccc(O)c(C(=O)c2ccccc2)c1
Potency [1]: inactive
Potency [2]: inactive
Potency [3]: inactive
Potency [4]: inactive

O=C(O)CCCc1c[nH]c2ccccc12
Potency [1]: inactive
Potency [2]: inactive
Potency [3]: inactive
Potency [4]: inactive

ClC1=C(Cl)C1(Cl)Cl
Potency [1]: inactive
Potency [2]: inactive
Potency [3]: inactive
Potency [4]: inactive

C#CCN(C)Cc1ccccc1
Potency [1]: inactive
Potency [2]: inactive
Potency [3]: inactive
Potency [4]: inactive

CSc1ccc(C=O)cc1
Potency [1]: inactive
Potency [2]: inactive
Potency [3]: inactive
Potency [4]: inactive

COc1c(Cl)c(Cl)c(Cl)c(Cl)c1Cl
Potency [1]: inactive
Potency [2]: inactive
Potency [3]: inactive
Potency [4]: inactive

CC(C)Cc1ccc(CC(=O)O)cc1
Potency [1]: inactive
Potency [2]: inactive
Potency [3]: inactive
Potency [4]: inactive

c1ccc2c(c1)ccc1ccccc12
Potency [1]: inactive
Potency [2]: inactive
Potency [3]: inactive
Potency [4]: inactive

C=CCCCCCCCCC(=O)O
Potency [1]: inactive
Potency [2]: inactive
Potency [3]: inactive
Potency [4]: inactive

N=C(N)N
Potency [1]: inactive
Potency [2]: inactive
Potency [3]: inactive
Potency [4]: inactive

O=C(NCN1CCOCC1)c1cnccn1
Potency [1]: inactive
Potency [2]: inactive
Potency [3]: inactive
Potency [4]: inactive

CC1=CC[C@H]2C[C@@H]1C2(C)C
Potency [1]: inactive
Potency [2]: 63.9 µM (active) and inactive
Potency [3]: 32 µM (active) and inactive
Potency [4]: inactive

CCCCOC(=O)CCS
Potency [1]: inactive
Potency [2]: inactive
Potency [3]: inactive
Potency [4]: inactive

CCCCC(CC)COC(=O)COc1ccc(Cl)cc1C (stereo not given)
Potency [1]: inactive
Potency [2]: inactive
Potency [3]: inactive
Potency [4]: inactive

Cc1c(OCC(F)(F)F)ccnc1CS(=O)c1nc2ccccc2[nH]1 (stereo not given)
Potency [1]: inactive
Potency [2]: inactive
Potency [3]: inactive
Potency [4]: inactive

C[C@@H](O)C(=O)O
Potency [1]: inactive
Potency [2]: inactive
Potency [3]: inactive
Potency [4]: inactive

CN(C)c1ccc(C(=C2C=CC(=[N+](C)C)C=C2)c2ccc(N(C)C)cc2)cc1
Potency [1]: 70.6 µM (active)
Potency [2]: 25.1 µM (active) and 35.6 µM (active) and 30.9 µM (active)
Potency [3]: 19.9 µM (active) and 44.8 µM (active) and 15.5 µM (active)
Potency [4]: inactive

CCCCCC1CCCC(=O)O1 (stereo not given)
Potency [1]: inactive
Potency [2]: inactive
Potency [3]: inactive
Potency [4]: inactive

Nc1ccc(C(=O)O)cc1
Potency [1]: inactive
Potency [2]: inactive
Potency [3]: inactive
Potency [4]: inactive

NCCOCCN
Potency [1]: inactive
Potency [2]: inactive
Potency [3]: inactive
Potency [4]: inactive

C[Si](C)(C)O[Si](C)(C)C
Potency [1]: inactive
Potency [2]: inactive
Potency [3]: 35.4 µM (active) and inactive
Potency [4]: inactive

COC(=O)c1ccc2cc(C(=O)OC)ccc2c1
activity, negative = inhibition [1]: 3.17% [at 23.6 µM] (inactive)
activity change, negative = inhibition [2]: -0.273% [at 23.6 µM] (inactive)
activity change, negative = inhibition [3]: -7.2% [at 23.8 µM] (inactive)
activity change, negative = inhibition [4]: -4.52% [at 23.6 µM] (inactive)

CCCCc1ccc(Cl)cc1
Potency [1]: inactive
Potency [2]: inactive
Potency [3]: inactive
Potency [4]: inactive

C/C=C/C=C/CCCCCCCO
Potency [1]: inactive
Potency [2]: inactive
Potency [3]: inactive
Potency [4]: inactive

O=C[O][Al]([O]C=O)[O]C=O
Potency [1]: inactive
Potency [2]: inactive
Potency [3]: inactive
Potency [4]: inactive

CCCCCCCCCCOc1cc2c(=O)c(C(=O)OCC)c[nH]c2cc1OCC
activity, negative = inhibition [1]: 1.43% [at 10.5 µM] (inactive)
activity change, negative = inhibition [2]: 0.693% [at 10.5 µM] (inactive)
activity change, negative = inhibition [3]: -0.416% [at 10.5 µM] (inactive)
activity change, negative = inhibition [4]: -5.96% [at 10.5 µM] (inactive)

CC1(C)CC(OC(=O)CCCCCCCCC(=O)OC2CC(C)(C)NC(C)(C)C2)CC(C)(C)N1
activity, negative = inhibition [1]: -3.47% [at 23.6 µM] (inactive)
activity change, negative = inhibition [2]: 1.77% [at 23.6 µM] (inactive)
activity change, negative = inhibition [3]: -14.4% [at 23.8 µM] (inactive)
activity change, negative = inhibition [4]: 0.16% [at 23.6 µM] (inactive)

CC(C)Oc1ccc2c(=O)c(-c3ccccc3)coc2c1
Potency [1]: inactive
Potency [2]: inactive
Potency [3]: inactive
Potency [4]: inactive

CCCCCCCCCCC1CO1 (stereo not given)
Potency [1]: inactive
Potency [2]: inactive
Potency [3]: inactive
Potency [4]: inactive

CCCOC(=O)c1cc(O)c(O)c(O)c1
Potency [1]: inactive
Potency [2]: inactive
Potency [3]: inactive
Potency [4]: inactive

CN1CCN(CCCN2c3ccccc3Sc3ccc(Cl)cc32)CC1
Potency [1]: inactive
Potency [2]: inactive
Potency [3]: inactive
Potency [4]: inactive

CCN(CC)C(=O)c1ccc(O)c(OC)c1
Potency [1]: inactive
Potency [2]: inactive
Potency [3]: inactive
Potency [4]: inactive

C=C(C)C(=O)OCCN(CC)CC
Potency [1]: inactive
Potency [2]: inactive
Potency [3]: inactive
Potency [4]: inactive

CC(C)c1ccccc1C(C)C
Potency [1]: inactive
Potency [2]: inactive
Potency [3]: inactive
Potency [4]: inactive

CCOC(=O)[C@H](C)O
Potency [1]: inactive
Potency [2]: inactive
Potency [3]: inactive
Potency [4]: inactive

CC(=O)O[Si](C)(OC(C)=O)OC(C)=O
Potency [1]: inactive
Potency [2]: inactive
Potency [3]: inactive
Potency [4]: inactive

Nc1ccc(S(=O)(=O)Nc2cnc3ccccc3n2)cc1
Potency [1]: inactive
Potency [2]: inactive
Potency [3]: inactive
Potency [4]: inactive

Nc1ccc(S(=O)(=O)Nc2ccnn2-c2ccccc2)cc1
activity, negative = inhibition [1]: -0.528% [at 23.6 µM] (inactive)
activity change, negative = inhibition [2]: -0.415% [at 23.6 µM] (inactive)
activity change, negative = inhibition [3]: 5.71% [at 23.8 µM] (inactive)
activity change, negative = inhibition [4]: -0.674% [at 23.6 µM] (inactive)

CC[C@H](c1ccc(O)cc1)[C@@H](CC)c1ccc(O)cc1
Potency [1]: inactive
Potency [2]: inactive
Potency [3]: inactive
Potency [4]: inactive

O=CN(CCO)CCO
Potency [1]: inactive
Potency [2]: inactive
Potency [3]: inactive
Potency [4]: inactive

O=Cc1ccc([N+](=O)[O-])cc1
Potency [1]: inactive
Potency [2]: inactive
Potency [3]: inactive
Potency [4]: inactive

Fc1ccc(Br)cc1
Potency [1]: inactive
Potency [2]: inactive
Potency [3]: inactive
Potency [4]: inactive

CC(=O)O[C@]1(C(C)=O)CC[C@H]2[C@@H]3C=C(C)C4=CC(=O)CC[C@]4(C)[C@H]3CC[C@@]21C
Potency [1]: inactive
Potency [2]: inactive
Potency [3]: inactive
Potency [4]: inactive

CCCCNC(=O)NCCCC
Potency [1]: inactive
Potency [2]: inactive
Potency [3]: inactive
Potency [4]: inactive

COc1cc2[nH]c(=O)[nH]c(=O)c2cc1OC
Potency [1]: inactive
Potency [2]: inactive
Potency [3]: inactive
Potency [4]: inactive

CC(C)NC(=O)NC(C)C
Potency [1]: inactive
Potency [2]: inactive
Potency [3]: inactive
Potency [4]: inactive

CCCCC(C=O)CC (stereo not given)
Potency [1]: inactive
Potency [2]: inactive
Potency [3]: inactive
Potency [4]: inactive
